A short description of assay [1]: qHTS assay to identify small molecule agonists of the hypoxia (HIF-1) signaling pathway (AID 1224846; active means well fitted activation curve with a large enough effect in the signal ratio in the repeat runs, not every such curve was filed as active; the % refers to the signal ratio). In short, it runs like this:
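Compounds added to ME-180 cells carrying hypoxia-response-element beta-lactamase reporter (0.5% dialyzed FBS, 5 h preplating), 17 h at 37C; agonist activity detected by CCF4-AM B/G FRET read-out.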
(qHTS replaces the single test concentration by a dilution series.)

A short description of assay [2]: qHTS assay to identify small molecule agonists of H2AX - cell viability counter screen (AID 1224847; calls by dose curve; further: nearly all actives have a fitted effect of over 30% in size; further: potency means the concentration at half of the fitted maximal effect). In short, it runs like this: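 Wild-type CHO-K1 cells (10% FBS medium) were plated overnight at 37C, exposed to compounds at 15 concentrations for 3 hr at 37C (0.76% DMSO final), and viability was read as CellTiter-Glo luminescence after 30 min at room temperature.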

A short description of assay [3]: qHTS RealTime-Glo MT Cell Viability Assay in HepG2 cells - 24 hour (AID 1224867). Further: nearly all actives have a fitted effect of over 50% in size. The method, boiled down:
(§1)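 Compound treatment began 5 h after plating HepG2 cells (600/well) with NanoLuc luciferase and prosubstrate. Plates stayed at 37 C for 40 h; luminescence was captured at six time points, 0 h through 40 h.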

Assay [4] is described as follows: qHTS RealTime-Glo MT Cell Viability Assay in HEK293 cells - 32 hour (AID 1224868). Further: nearly all actives have a fitted effect of over 50% in size. Further: potency means the concentration at half of the fitted maximal effect. The method, boiled down:
(§2)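 Quantitative high-throughput screen of the Tox21 10K library in HEK293: cells and RealTime-Glo reagents plated together, compound added at 5 h, luminescence monitored through 40 h at 37 C.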

The nature of assay [5]: A CellTox Green Cytotoxicity Assay to monitor cytotoxicity in HEK293 cells - 0 hour (AID 1224869). Further: nearly all actives have a fitted effect of over 50% in size. The method, boiled down:
(§3)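 Fluorescence from a DNA-binding dye excluded by viable cells was measured repeatedly in the same HEK293 wells (600 cells/well) during continuous compound exposure at 37 C. Each assay gives one read point: 0, 8, 16, 24, 32 or 40 h.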

The nature of assay [6]: qHTS RealTime-Glo MT Cell Viability Assay in HepG2 cells - 40 hour (AID 1224870). Further: nearly all actives have a fitted effect of over 50% in size. In short, it runs like this: (§4)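 HepG2 cells mixed with RealTime-Glo MT reagents (NanoLuc plus cell-permeant prosubstrate) were seeded at 600 cells/well, incubated 5 h at 37 C/5% CO2, then pinned with compounds in DMSO; nonlytic luminescence tracked viability during 40 h treatment.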
Assay [7] in a line: A CellTox Green Cytotoxicity Assay to monitor cytotoxicity in HEK293 cells - 40 hour (AID 1224871). Further: nearly all actives have a fitted effect of over 45% in size. Further: potency means the concentration at half of the fitted maximal effect. The method, boiled down: as §3
A short description of assay [8]: qHTS RealTime-Glo MT Cell Viability Assay in HEK293 cells - 16 hour (AID 1224872). Further: nearly all actives have a fitted effect of over 50% in size. Further: potency means the concentration at half of the fitted maximal effect. In short, it runs like this:
as §2

Assay [9] can be described thus: qHTS RealTime-Glo MT Cell Viability Assay in HepG2 cells - 8 hour (AID 1224873). Further: nearly all actives have a fitted effect of over 55% in size. In short, it runs like this:
as §4

Assay [10] in a line: qHTS RealTime-Glo MT Cell Viability Assay in HEK293 cells - 40 hour (AID 1224874). Further: nearly all actives have a fitted effect of over 50% in size. Further: potency means the concentration at half of the fitted maximal effect. The conditions noted are these: RealTime-Glo luminescence; max response: stronger effect = lower value. The method, boiled down: (§5)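 Luminescence, which tracks viable cell number through reduction of the prosubstrate to a NanoLuc substrate, was read over continuous 37 C culture. Cells (600/well) were premixed with reagent and rested 5 h before 23 nL of compound in DMSO was pinned.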

A short description of assay [11]: A CellTox Green Cytotoxicity Assay to monitor cytotoxicity in HEK293 cells - 24 hour (AID 1224875). Further: nearly all actives have a fitted effect of over 45% in size. The method, boiled down: as §3
Assay [12] in a line: A CellTox Green Cytotoxicity Assay to monitor cytotoxicity in HepG2 cells - 16 hour (AID 1224876). Further: nearly all actives have a fitted effect of over 45% in size. In short, it runs like this:
(§6)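 Real-time cytotoxicity: fluorescence of a cell-impermeant cyanine dye binding DNA of dead HepG2 cells, measured repeatedly (0–40 h) during compound exposure at 37 C. Cells seeded 600/well with reagent, dosed after 5 h.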

A short description of assay [13]: qHTS RealTime-Glo MT Cell Viability Assay in HepG2 cells - 32 hour (AID 1224877). Further: nearly all actives have a fitted effect of over 55% in size. In short, it runs like this:
as §1

The nature of assay [14]: A CellTox Green Cytotoxicity Assay to monitor cytotoxicity in HepG2 cells - 24 hour (AID 1224878). Further: nearly all actives have a fitted effect of over 45% in size. The method, boiled down: as §6
A short description of assay [15]: A CellTox Green Cytotoxicity Assay to monitor cytotoxicity in HepG2 cells - 40 hour (AID 1224879). Further: nearly all actives have a fitted effect of over 40% in size. The method, boiled down: as §6
Assay [16] can be described thus: qHTS RealTime-Glo MT Cell Viability Assay in HEK293 cells - 0 hour (AID 1224880). In short, it runs like this:
as §5

The nature of assay [17]: A CellTox Green Cytotoxicity Assay to monitor cytotoxicity in HEK293 cells - 32 hour (AID 1224881). Further: nearly all actives have a fitted effect of over 40% in size. In short, it runs like this:
as §3

Assay [18] can be described thus: A CellTox Green Cytotoxicity Assay to monitor cytotoxicity in HepG2 cells - 0 hour (AID 1224882). Further: nearly all actives have a fitted effect of over 35% in size. The method, boiled down:
as §6

Assay [19] in a line: qHTS assay to identify small molecule agonists of the estrogen related receptor (ERR) signaling pathway from Tox21 library (AID 1224849; calls by dose curve; further: nearly all actives have a fitted effect of over 15% in size). The conditions noted are these: ERR reporter cell line, ONE-Glo luciferase, 18 h; at 92.4 µM (top of the series) unless noted. The method, boiled down: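 Luminescent agonist read-out (One-Glo, 30-minute room-temperature incubation) following 18-hour compound treatment at 37 C of the ERR cell line, which had been plated 6 hours before dosing.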

Molecules are shown by their SMILES. A number with no mark means an inactive call. Records with an inconclusive call do not appear. The source made the active and inactive calls. Unless noted, the call rests on the fitted dose curve; in most records, active means well fitted curve in the direction sought with a large enough effect in the repeat runs; inconclusive means weak or mixed curves; inactive means no such curve, though single readings can be large; an effect the other way counts as inactive or inconclusive.
On the % scale 0 is the no-effect control and ±100 the full control effect.

Consider `CCOC(=O)OC1=C(c2cc(C)ccc2C)C(=O)NC12CCC(OC)CC2` (stereo not drawn), for which, in assay [1], the compound was classed as inactive. In addition, the Potency result in [2], in assay [3], in assay [4], in assay [5], in assay [6] and in [7] was “inactive” in each case. Further, the Potency result in assay [8], in assay [9], in [11], in assay [12], in assay [13] and in assay [14] was “inactive” each time. Besides, the Potency result in assay [15], in assay [16], in assay [17] and in assay [18] was “inactive” throughout. In addition, the max response in [10] is -0.185%.

Take `O=C(CBr)c1ccc(O)cc1`: the outcome in assay [1] was inactive. The Potency result in assay [2], in assay [3], in assay [5], in [6], in [7] and in assay [9] was “inactive” throughout. The Potency result in [11], in [12], in [13], in assay [14], in assay [16] and in [17] was “inactive” throughout. In addition, the Potency result in assay [18] is “inactive”. The activity change, positive = activation in [19] is -26%. In assay [10], the max response was 22.3%.

Take `Cn1cc(C2=C(c3cn(C4CCN(Cc5ccccn5)CC4)c4ccccc34)C(=O)NC2=O)c2ccccc21`: in [1], the result was inactive. The Potency entry in assay [2], in assay [7], in [8], in [11], in assay [14] and in assay [16] was “inactive” in each case. Further, the Potency entry in assay [17] and in [18] was “inactive” each time. Also, the activity change, positive = activation in assay [19] is -11.8% [at 42.5 µM].

As to `Oc1c(Cl)c(Cl)cc(Cl)c1Cl`, in [1], the call was inactive. Further, the Potency is 87.3 µM (active) in assay [2]; 47.6 µM (active) in assay [4]; 42.5 µM (active) in assay [7]; 47.6 µM (active) in [8]; 47.6 µM (active) in [10]. The activity change, positive = activation in assay [19] is -59.9%. For the same compound, the Potency entry in assay [3], in [6], in assay [9], in assay [12], in assay [13] and in [14] was “inactive” throughout. The Potency entry in [15] and in [16] was “inactive” in each case.

Take `ClCc1ccc(Cl)cc1Cl`: the outcome in [1] was inactive. The Potency result in assay [2], in assay [3], in assay [5], in [6], in assay [8] and in assay [9] was “inactive” in each case. The Potency entry in assay [12], in assay [13], in [14], in assay [15], in assay [16] and in assay [18] was “inactive” in each case.

In the case of `Nc1c(Oc2ccccc2)cc(O)c2c1C(=O)c1ccccc1C2=O`, the outcome in assay [1] was inactive. In addition, the Potency entry in [2], in assay [3], in assay [6], in assay [7], in assay [9] and in [11] was “inactive” in each case. The Potency result in [12], in assay [13], in assay [14], in assay [15], in assay [16] and in assay [18] was “inactive” in each case. Further, the Potency was 19 µM (active) in [4] and 10.7 µM (active) in [8].

As to `Cc1c(Cl)c(=O)oc2cc(OP(=O)(OCCCl)OCCCl)ccc12`, the outcome in assay [1] was inactive. Moreover, the Potency result in assay [2], in [3], in assay [5], in [6], in [7] and in [11] was “inactive” each time. Further, the Potency result in assay [13], in assay [14], in [15], in assay [16], in assay [17] and in [18] was “inactive” in each case.

Consider `NC(=O)c1ccc(N)nc1`, for which the result in [1] was inactive. Moreover, the Potency result in assay [2], in assay [3], in assay [5], in [6], in [7] and in assay [8] was “inactive” throughout. Further, the Potency entry in assay [9], in assay [11], in assay [12], in assay [13], in assay [14] and in assay [15] was “inactive” in each case. In addition, the Potency entry in [16] and in [18] was “inactive” each time.

As to `COc1ccc(OC)c(C=O)c1`, the compound was called inactive in assay [1]. Besides, the Potency entry in [2], in assay [3], in [5], in [6], in assay [7] and in assay [9] was “inactive” throughout. Further, the Potency entry in assay [11], in assay [13], in assay [14], in [15], in [17] and in [18] was “inactive” each time.

The record behind these values is PubChem BioAssay (Tox21).
